{"source": "PubChem BioAssay AID463173", "about": "(ICCB-Longwood Screening Facility, Harvard Medical School, 2010)", "note": "Screen size: about 52,000 compounds; about 4,300 (8.3%) were called active. What follows is part of a selection rich in actives, with near analogues and random picks from the rest. A number with no mark means an inactive call. No stated cut-off is given here; in the data, active means survival mostly below about 52% (no sharp cut-off); inactive means mostly above about 56%.", "data": [{"system": "DeltatarO mutant", "experiment": "S. aureus survival, RN4220 and DeltatarO strains – OD600, teichoic acid synthesis inhibitors, primary screen (AID 463173)", "details": "S. aureus RN4220 wild type/DeltatarO growth, OD600, 18 h, stronger effect = lower value, screened at 18.75 µg/mL (by protocol)", "values": [{"smiles": "CCN(C(=O)CN(C)S(=O)(=O)c1ccc2c(c1)c(=O)n(C)c(=O)n2C)c1ccc(OC)cc1", "survival": "90%"}, {"smiles": "CCCN1c2cccc3cccc(c23)S1(=O)=O", "survival": "101%"}, {"smiles": "Cc1ccc(-c2cc3c(n2-c2ccccc2F)CC(C)(C)CC3=O)cc1", "survival": "101%"}, {"smiles": "CCOCCCNC(=O)c1[nH]c2cc(C)ccc2c1Sc1ccc(Cl)cc1", "survival": "85%"}, {"smiles": "COc1ccc(C(=O)NCc2ccc3c(c2)CCN3C(=O)c2ccccc2)cc1", "survival": "84%"}, {"smiles": "O=c1c2oc3ccccc3c2n(Cc2ccccc2Cl)c(=O)n1Cc1ccc2c(c1)OCO2", "survival": "65%"}, {"smiles": "CC(C)CCNC(=O)c1cc(-c2ccc(Br)s2)nc2ccccc12", "survival": "81%"}, {"smiles": "Cc1cc(C)c(NC(=O)Cn2c(=O)oc3cc(S(=O)(=O)N4CCCCCC4)ccc32)c(C)c1", "survival": "83%"}, {"smiles": "COc1cc(-c2cc3n(C)c(C)c(CCC(=O)NCc4ccccc4)c(=O)n3n2)cc(OC)c1OC", "survival": "92%"}, {"smiles": "CCOc1ccc(OCC)c(NC(=O)c2cnc(SC)nc2-c2ccccc2)c1", "survival": "32% (active)"}, {"smiles": "Cc1cccc(CNC(=O)CCCN2C(=O)CCn3nc(-c4cn(C)c5ccccc45)cc32)c1", "survival": "-5% (active)"}, {"smiles": "Cc1ccc(NC(=O)N2CCc3cc(S(=O)(=O)N4CCC(C)CC4)ccc32)cc1F", "survival": "105%"}, {"smiles": "Cc1n[nH]c(=S)n1CC(=O)n1c2c(c3ccccc31)CCCC2", "survival": "91%"}, {"smiles": "CCN(C(=O)C1CCCN(c2ncnc3c2nc2n3CCCCC2)C1)c1cccc(Cl)c1", "note": "(stereo not drawn)", "survival": "82%"}, {"smiles": "COc1ccc(CNC(=O)c2ccc(N3CCCC3)c(NC(=O)NCc3ccc(F)cc3)c2)cc1", "survival": "93%"}, {"smiles": "COc1cc(OC)cc(-c2nc(-c3cccc(C)c3)no2)c1", "survival": "-3% (active)"}, {"smiles": "O=c1c(S(=O)(=O)c2cccc(Cl)c2)cn(Cc2ccccc2)c2cc(N3CCCCC3)c(F)cc12", "survival": "89%"}, {"smiles": "COc1cccc(OCCCn2c(-c3ccc(Cl)cc3)nc3ccccc3c2=O)c1", "survival": "61%"}, {"smiles": "Cn1c(=O)c2c(nc(N3CCOCC3)n2Cc2ccc(Br)cc2)n(C)c1=O", "survival": "43% (active)"}, {"smiles": "Cc1noc(C)c1S(=O)(=O)Nc1ccc(C(=O)Nc2ccc(Br)cc2)cc1", "survival": "36% (active)"}, {"smiles": "Clc1cccc(-c2nnc(CN3CCN(c4ccccn4)CC3)o2)c1", "survival": "82%"}, {"smiles": "Cc1oc2ccc(NS(=O)(=O)c3ccc(F)cc3)cc2c1C(=O)O", "survival": "193%"}, {"smiles": "CC1=Nc2cc(C(=O)NC3CCCC3)ccc2Sc2ccc(Cl)cc21", "survival": "77%"}, {"smiles": "COc1ccccc1/C=C(\\C#N)C(=O)NCC1CCCO1", "note": "(stereo not drawn)", "survival": "129%"}, {"smiles": "Cc1cc(C)c(Cn2c(=O)n(CCC(=O)NCc3ccc4c(c3)OCO4)c(=O)c3ccccc32)c(C)c1", "survival": "108%"}, {"smiles": "Cc1ccc(OC(C)C(=O)N2CCN(CCc3ccncc3)CC2)cc1C", "note": "(stereo not drawn)", "survival": "52%"}, {"smiles": "CCc1ccc(NC(=O)CN2CCSc3ccc(S(=O)(=O)N4CCCC4)cc32)cc1", "survival": "-4% (active)"}, {"smiles": "CC(C)c1ccc(OC(=O)c2cc(-c3ccc(Cl)cc3)on2)cc1", "survival": "98%"}, {"smiles": "Cc1ccc(S(=O)(=O)N2CCc3cc(C(=O)Nc4c(F)cccc4F)ccc32)cc1", "survival": "64%"}, {"smiles": "COC(=O)c1c(Oc2ccc(Br)cc2)nnc(-c2ccccc2)c1-c1ccccc1", "survival": "85%"}, {"smiles": "COc1ccc(-c2cc(C(F)(F)F)nc(SCC(=O)NCc3ccc(F)cc3)n2)cc1", "survival": "74%"}, {"smiles": "CC(C)C(=O)Nc1c(C(=O)N2CCN(c3ccccc3F)CC2)oc2ccccc12", "survival": "58%"}, {"smiles": "Cc1ccc(C(=O)/C=C/c2cn(CC(O)CN3CCCCCC3)c3ccccc23)cc1", "note": "(stereo not drawn)", "survival": "12% (active)"}, {"smiles": "CCCSc1nnc2[nH]c(=O)cc(C)n12", "survival": "124%"}, {"smiles": "COc1ccc(C2c3c(oc4ccc(F)cc4c3=O)C(=O)N2Cc2ccc3c(c2)OCO3)cc1", "note": "(stereo not drawn)", "survival": "59%"}, {"smiles": "COc1ccc(OC)c(CNC(=O)c2ccc(Sc3ccc(Cl)cc3)c(NC(C)=O)c2)c1", "survival": "83%"}, {"smiles": "COc1ccc(C2CC(=O)Nc3c2c(=O)[nH]c2nc4ccccc4n32)cc1OC", "note": "(stereo not drawn)", "survival": "133%"}, {"smiles": "NC(=O)CSc1nnc(COc2cccc3ccccc23)o1", "survival": "89%"}, {"smiles": "O=C(NC1CC(=O)N(c2ccccc2)C1)c1ccc(S(=O)(=O)N2CCCC2)cc1", "note": "(stereo not drawn)", "survival": "128%"}, {"smiles": "O=C(CCCn1c(=O)c2ccccc2n(CC(=O)Nc2cccc(Cl)c2)c1=O)NCc1ccc2c(c1)OCO2", "survival": "76%"}, {"smiles": "CCOC(=O)Cc1c(C)nc2c(-c3ccc(OC)c(OC)c3)c(C)nn2c1C", "survival": "82%"}, {"smiles": "C=CCN1C(=O)C2(C(C#N)=C(N)Oc3n[nH]c(COC)c32)c2ccccc21", "note": "(stereo not drawn)", "survival": "109%"}, {"smiles": "Cc1cccc(C(=O)Nc2c(-c3ccccc3)nc3cc(C)ccn23)c1", "survival": "27% (active)"}, {"smiles": "COc1ccccc1/C=C/C(=O)Nc1nc2n(n1)C(c1ccc(F)cc1)C=C(c1ccccc1)N2", "note": "(stereo not drawn)", "survival": "65%"}, {"smiles": "Cc1ccc(-n2c(SCC(=O)Nc3cccc(C)c3)nc3c(oc4ccccc43)c2=O)cc1", "survival": "99%"}, {"smiles": "Cc1ccc(-n2c(=O)c3c(c4cc(C)ccc4n3C)n(CC(=O)NCc3ccccc3Cl)c2=O)cc1", "survival": "74%"}, {"smiles": "CCOCCc1nn2c(=O)cc(COC(=O)Cc3ccccc3)nc2s1", "survival": "17% (active)"}, {"smiles": "N#Cc1c(-n2ncnc2-c2ccc(F)cc2)sc2c1CCCCC2", "survival": "-4% (active)"}, {"smiles": "Cc1coc2cc3oc(=O)c(CCC(=O)NCc4ccc(Cl)cc4)c(C)c3cc12", "survival": "69%"}, {"smiles": "COc1ccc(-c2noc(C3CC(=O)N(c4cc(C)cc(C)c4)C3)n2)cc1", "note": "(stereo not drawn)", "survival": "91%"}, {"smiles": "CCn1c(SCC(=O)Nc2cc(Cl)ccc2OC)nc2c([nH]c3ccccc32)c1=O", "survival": "101%"}, {"smiles": "COC(=O)CSc1nc2cc3c(cc2cc1C#N)OCO3", "survival": "97%"}, {"smiles": "CCn1c(=O)cc(SCC(=O)Nc2ccc(C)c(F)c2)c2ccccc21", "survival": "89%"}, {"smiles": "N#Cc1c(NC(=O)C2CC(=O)NN2Cc2ccccc2)sc2c1CCCC2", "note": "(stereo not drawn)", "survival": "82%"}, {"smiles": "CCOc1ccc(NC(=O)CC2C(=O)N(c3cccc(C)c3)C(=O)N2Cc2cccnc2)cc1", "note": "(stereo not drawn)", "survival": "55%"}, {"smiles": "Cc1ccccc1CNC(=O)C(=O)NCC(c1ccc2c(c1)OCO2)N1CCOCC1", "note": "(stereo not drawn)", "survival": "87%"}, {"smiles": "COc1ccc(/C=C/C(=O)Nc2sc(C)c(C)c2C(=O)O)cc1", "survival": "60%"}, {"smiles": "COc1cccc(-c2cc(C(=O)N3CCN(c4ccc(F)cc4)CC3)no2)c1", "survival": "44% (active)"}, {"smiles": "Cc1ccc(OCC(=O)Nc2ccc(-c3nc4ccc(C)cc4o3)cc2)cc1", "survival": "66%"}, {"smiles": "Cc1cc(CN2CCN(c3ccc(F)cc3)CC2)cs1", "survival": "69%"}, {"smiles": "CCCN1C(=O)c2[nH]nc(-c3ccc(F)cc3)c2C1c1ccc(O)c(OCC)c1", "note": "(stereo not drawn)", "survival": "51%"}, {"smiles": "CCN(CC)C(C)C#Cc1ccccc1", "note": "(stereo not drawn)", "survival": "95%"}, {"smiles": "O=C(Nc1ccc(OC(F)(F)F)cc1)NC1COc2ccccc2C1", "note": "(stereo not drawn)", "survival": "0% (active)"}, {"smiles": "CCCCN(Cc1ccccc1)S(=O)(=O)c1ccc2c(c1)CC(C)N2C(=O)CC", "note": "(stereo not drawn)", "survival": "99%"}, {"smiles": "O=C(Nc1cc(-c2nc3cc(Cl)ccc3o2)ccc1Cl)c1cccs1", "survival": "59%"}, {"smiles": "Cc1cc(F)ccc1NC(=O)CN1C(=O)CCc2cc(S(=O)(=O)N3CCOCC3)ccc21", "survival": "76%"}, {"smiles": "CCN(c1cccc(C)c1)S(=O)(=O)c1ccc2[nH]cc(C(=O)NCCCOC)c(=O)c2c1", "survival": "67%"}, {"smiles": "CN(Cc1ccccc1)c1ccc(-c2nc(-c3ccccn3)no2)cc1[N+](=O)[O-]", "survival": "34% (active)"}, {"smiles": "COc1ccc(N(C(=O)c2ccc(C(C)(C)C)cc2)S(=O)(=O)c2ccc(Cl)cc2)cc1", "survival": "81%"}, {"smiles": "CCN(CC)CCCNC(=O)c1ccc2c(c1)sc1nc(-c3ccc(C)cc3)cn12", "survival": "24% (active)"}, {"smiles": "CN1C(=O)Cc2cc(S(=O)(=O)CCC(=O)Nc3ccccc3)ccc21", "survival": "83%"}, {"smiles": "COC(=O)c1ccc(Cn2nnc3c(=O)[nH]c(C4CCCN(S(=O)(=O)c5ccccc5)C4)nc32)cc1", "note": "(stereo not drawn)", "survival": "99%"}, {"smiles": "Cc1ccc(N2CCN(C(=O)c3ccc4c(Cl)c5c(nc4c3)CCCC5)CC2)c(C)c1", "survival": "88%"}, {"smiles": "CCc1c(CN2CCN(c3cccc(C)c3C)CC2)csc1C", "survival": "76%"}, {"smiles": "Cc1[nH]c2ccccc2c1C1N2CC3(C)CN1CC(C)(C2)C3=O", "note": "(stereo not drawn)", "survival": "77%"}, {"smiles": "OCc1nc2ccc(-c3ccc4nc(CO)[nH]c4c3)cc2[nH]1", "survival": "51%"}, {"smiles": "CC(NC(=O)c1cccc(NC(=O)c2nsc3ccccc23)c1)c1ccccc1", "note": "(stereo not drawn)", "survival": "115%"}, {"smiles": "Cc1ccccc1CNC(=O)Cn1c(=O)c2cccn2c2cccnc21", "survival": "76%"}, {"smiles": "Cn1cc(S(=O)(=O)N2CCCC2)cc1C(=O)Nc1ccc(F)cc1F", "survival": "77%"}, {"smiles": "Cc1ccc(Nc2c(-c3ccc(C)cc3)nc3cnccn23)cc1", "survival": "35% (active)"}, {"smiles": "O=C(Nc1ccc(F)cc1F)N1CCN(c2ccc(Cl)c(Cl)c2)CC1", "survival": "48% (active)"}, {"smiles": "Cc1ccc(CNC(=O)Cn2c(-c3cccs3)cc3cc(Cl)ccc32)cc1", "survival": "79%"}, {"smiles": "COc1ccc(NC(=O)c2cc3cc(C)ccc3[nH]2)cc1", "survival": "100%"}, {"smiles": "OC(COc1ccc(Cl)cc1Cl)CN1CCCCC1", "note": "(stereo not drawn)", "survival": "70%"}, {"smiles": "COc1ccc(Cl)cc1NS(=O)(=O)c1ccc2c(c1)NC(=O)CC(=O)N2", "survival": "88%"}, {"smiles": "CCc1nn(CCCC(=O)NCc2ccc(OC)c(OC)c2)c(=O)c2cc3occc3n12", "survival": "79%"}, {"smiles": "COc1ccc(-c2nc(S(=O)(=O)c3ccc(Cl)cc3)c(NCc3ccccc3)o2)cc1", "survival": "136%"}, {"smiles": "COc1ccc(C2=C(Nc3ccc(C)cc3C)c3ccccc3C2=O)cc1", "survival": "71%"}]}]}
